The values below come from ChEMBL document CHEMBL4296182, “CO-ADD screening of NIH NCI Diversity Set V”.

The structures appear in SMILES notation. For part of these data: Results with a measured potency or affinity are listed apart.

Assay [1] concerns Staphylococcus aureus. As to the kind of experiment: Antibacterial activity against Staphylococcus aureus MRSA ATCC 43300 (CO-ADD:GP_020); MIC in CAMBH media using NBS plates, by Resazurin F(560/590). The format is functional. The note with it: Concentration 20 uM, ASSAY_TEST Inhibition of Bacterial Growth, detection method Resazurin, Fluorescence (ex560/em590), MEDIA CAMHB, plate type 384well, CORNING #3640, time 18 hr.

For assay [2], the system named is Acinetobacter baumannii. Kind of assay: Antibacterial activity against Acinetobacter baumannii ATCC 19606 (CO-ADD:GN_034); MIC in CAMBH media using NBS plates, by Resazurin F(560/590). The format is functional. The note with it: Concentration 20 uM, ASSAY_TEST Inhibition of Bacterial Growth, detection method Resazurin, Fluorescence (ex560/em590), MEDIA CAMHB, plate type 384well, CORNING #3640, time 18 hr. On the technique in general: Alamar Blue is a resazurin reagent that responds to reducing activity.

In assay [3] the test system is Escherichia coli. Kind of assay: Antibacterial activity against Escherichia coli ATCC 25922 (CO-ADD:GN_001); MIC in CAMBH media using NBS plates, by Resazurin F(560/590). The format is functional. The note with it: Concentration 20 uM, ASSAY_TEST Inhibition of Bacterial Growth, detection method Resazurin, Fluorescence (ex560/em590), MEDIA CAMHB, plate type 384well, CORNING #3640, time 18 hr.

The subject of assay [4] is Klebsiella pneumoniae. The note with it: Concentration 20 uM; ASSAY_TEST Inhibition of Bacterial Growth; detection method Absorption (OD600); MEDIA CAMHB; plate type 384well; NBS; CORNING #3640; time 18 hr.
For assay [5], the system named is Candida albicans. The note with it: 20 µM.
Assay [6] concerns Cryptococcus neoformans. The note with it: Concentration 20 uM; ASSAY_TEST Inhibition of Fungal Growth; detection method Resazurin; Absorption (OD600-OD570); plate type 384well; NBS; CORNING #3640.

By Inhibition is commonly meant the relative decrease from the control value, in per cent. As for `CN(C)c1ccc(/C=C/C(=O)c2cc(Cl)ccc2O)cc1`, the Inhibition in assay [1] was 14.9%; in assay [2], -19.64%; in assay [3], 10.48%; in assay [4], 1%; in assay [5] it was 8.13%; in assay [6] it was -6.08%.
As for `CSc1nc(C)cc(S)n1`, the Inhibition in assay [1] was 0.72%; in assay [2], -7.16%; in assay [3], 3.46%; in assay [4], 5.27%; in assay [5], 18.9%; in assay [6] it was -4.48%.
As for `CCOC(=O)Cc1cnc(S)nc1O`, the Inhibition in assay [1] was 9.6%; in assay [2], -11.54%; in assay [3], 7.99%; in assay [4], 8.74%; in assay [5] it was 1.43%; in assay [6] it was -1.74%.
Consider `CC1CC(C)(C)C2=NCCN21` (stereo not given), for which the Inhibition was 12.73% in assay [1]; -16.85% in assay [2]; 7.35% in assay [3]; 11.7% in assay [4]; 5.23% in assay [5]; -11% in assay [6].
As for `O=C1NCN(CCO)CN1`, the Inhibition is 3.46% in assay [1]; -3.91% in assay [2]; 8.55% in assay [3]; 4.75% in assay [4]; 0.72% in assay [5]; -3.9% in assay [6].
With `CC(=O)NCC(=O)O.CN(C)CCC1c2ccc(Cl)cc2CCc2cccnc21` (stereo not given) [CLOSIRAMINE ACETURATE], the Inhibition in assay [1] is 15.26%; in assay [2], -11.76%; in assay [3], 19.15%; in assay [4], 8.33%; in assay [5] it was -2.05%; in assay [6] it was -9.31%.
Turning to `CC(C)(C)c1ccc(OCC(=O)O)cc1`, the Inhibition in assay [1] is 4.22%; in assay [2], -1%; in assay [3] it was 10.46%; in assay [4] it was 8.68%; in assay [5], 8.84%; in assay [6] it was -1.59%.
With `CC(=O)Nc1cc(NC(C)=O)ncn1`, the Inhibition in assay [1] was 12.16%; in assay [2], -10.63%; in assay [3], 12.12%; in assay [4] it was 16.66%; in assay [5] it was 3.12%; in assay [6] it was -1.27%.
For the molecule `Cc1cccn2c(S)nnc12`, the Inhibition in assay [1] was 10.19%; in assay [2] it was -5.53%; in assay [3], 13.03%; in assay [4], 17.76%; in assay [5], 5.89%; in assay [6], -6.48%.
Consider `COc1ccc(/C(C#N)=C/c2cccnc2)cc1`, for which the Inhibition in assay [1] is 17.02%; in assay [2], -13.68%; in assay [3], 11.08%; in assay [4] it was 6.19%; in assay [5], 11.3%; in assay [6], -16.52%.
Take `CCCOc1ccc(-c2nc(-c3ccc([N+](=O)[O-])cc3)cs2)cc1`: the Inhibition is 9.47% in assay [1]; 16.16% in assay [2]; 3.67% in assay [3]; 10.79% in assay [4]; 5.94% in assay [5]; -3.16% in assay [6].
On to `S=C1SCN(CCc2ccccc2)CN1CCc1ccccc1`, for which the Inhibition in assay [1] is -3.89%; in assay [2], 1.92%; in assay [3], 3.19%; in assay [4], 4.28%; in assay [5], 31.3%; in assay [6], -3.46%.
On to `Cc1ccc(Cl)cc1NC(=O)c1cc2ccccc2cc1O`, for which the Inhibition in assay [1] was 5.29%; in assay [2], -8.92%; in assay [3] it was 15.86%; in assay [4], 12.1%; in assay [5] it was 4.11%; in assay [6], -7.39%.
Regarding `O=c1c2ccccc2ncn1-c1ccc(Cl)cc1`, the Inhibition was 11.71% in assay [1]; -18.47% in assay [2]; 12.96% in assay [3]; 4.73% in assay [4]; 3.91% in assay [5]; -12.39% in assay [6].
In the case of `c1ccc2c(c1)Nc1cc3ccccc3cc1S2`, the Inhibition is 1.39% in assay [1]; -1.02% in assay [2]; 3.79% in assay [3]; 5.14% in assay [4]; -0.01% in assay [5]; -3.36% in assay [6].
Take `Cn1c(=O)c2c(nc(Cc3ccc(N)cc3)n2C)n(C)c1=O`: the Inhibition was 12.3% in assay [1]; 8.51% in assay [2]; 1.69% in assay [3]; 16.58% in assay [4]; -1.67% in assay [5]; -5.25% in assay [6].
With `O=C(O)c1ccc2c(c1Sc1ccccc1)C(=O)c1ccccc1C2=O`, the Inhibition in assay [1] was -2.35%; in assay [2] it was 11.62%; in assay [3], -1.12%; in assay [4] it was 2.65%; in assay [5] it was 1.7%; in assay [6] it was -3.15%.
For the molecule `C=C1S/C(=N\c2c(C)cccc2Cl)N(C(=O)c2sc3ccccc3c2Cl)C12CCCCC2`, the Inhibition is 4.2% in assay [1]; 0.82% in assay [2]; -2.79% in assay [3]; 4.92% in assay [4]; 5.73% in assay [5]; 0.57% in assay [6].
For the molecule `CC(=O)OCCN1c2ccccc2Sc2cnccc21`, the Inhibition is -12.23% in assay [1]; -1.85% in assay [2]; -8.04% in assay [3]; 5.46% in assay [4]; 1.65% in assay [5]; -8.61% in assay [6].
On to `CCOC(=O)c1cc(-c2cccnc2)nc2c(Cl)cc(Cl)cc12`, for which the Inhibition in assay [1] was 15.12%; in assay [2] it was -10.84%; in assay [3], 5.86%; in assay [4] it was 9.75%; in assay [5] it was 4.8%; in assay [6], -6.65%.
Take `OCc1ncccc1O`: the Inhibition in assay [1] is -1.04%; in assay [2], -10.34%; in assay [3], -5.68%; in assay [4] it was 25.51%; in assay [5] it was 3.22%; in assay [6], 0.67%.
`C=C(C)C/N=C/C1(C)CCC(C)=CO1` (stereo not given): the Inhibition in assay [1] was -0.35%; in assay [2], 0.87%; in assay [3] it was -9.37%; in assay [4], 5.17%; in assay [5] it was 1.63%; in assay [6], 19.3%.
In the case of `CCCCC(=O)N(CCC)CCC`, the Inhibition in assay [1] is 2.53%; in assay [2], -12.7%; in assay [3], 10.06%; in assay [4], 7.98%; in assay [5], -2.94%; in assay [6], -14.22%.
Take `CCOC(=O)C(C)c1c(C(=O)c2ccc(C)nc2)c2ccccc2n1C` (stereo not given): the Inhibition is 10.11% in assay [1]; 9.14% in assay [2]; -0.3% in assay [3]; 16.34% in assay [4]; 0.68% in assay [5]; -10.08% in assay [6].
`Cn1ncc2c(Nc3cccc(Cl)c3)nc(Nc3cccc(Cl)c3)nc21`: the Inhibition in assay [1] was 15.88%; in assay [2], -2.31%; in assay [3], 4.26%; in assay [4] it was 11.58%; in assay [5], -1.22%; in assay [6] it was -11.25%.
